Among all 200,000 compounds or so, about 4,500 (2.2%) were called active. Not shown: some 12% with an inconclusive outcome. This is one part of a sample in which actives are shown more often than they occur. Calls come from the whole dose curve; as a rule, active = well fitted inhibition curve with a large enough effect; inconclusive = small, poorly fitted or top-dose-only effect, or effect the other way; inactive = flat fitted curve, though single readings scatter.
What follows are compounds tested against Cruzipain (Trypanosoma cruzi) (UniProt P25779) (assay: qHTS Assay for Promiscuous and Specific Inhibitors of Cruzain (without detergent)). Settings: purified cruzain, Z-FR-AMC fluorescence, no detergent.
Chain of Cruzipain (Trypanosoma cruzi) (P25779 123-467 limits assumed): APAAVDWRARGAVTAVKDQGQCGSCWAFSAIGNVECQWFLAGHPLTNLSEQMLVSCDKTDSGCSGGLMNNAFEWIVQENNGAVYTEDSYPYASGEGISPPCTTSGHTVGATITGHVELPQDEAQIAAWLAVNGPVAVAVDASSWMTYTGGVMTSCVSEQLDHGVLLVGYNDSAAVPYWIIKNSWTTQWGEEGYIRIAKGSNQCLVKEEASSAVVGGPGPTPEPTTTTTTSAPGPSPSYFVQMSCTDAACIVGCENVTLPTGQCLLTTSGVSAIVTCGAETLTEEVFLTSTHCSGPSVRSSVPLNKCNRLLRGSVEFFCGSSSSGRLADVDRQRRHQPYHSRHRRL
Method in brief: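 Purified cruzain at 1.5 nM, pre-incubated 15 min with compound at room temperature in 100 mM sodium acetate pH 5.5, 5 mM DTT, 0.00005% Triton X-100. Reaction started with 2 uM Z-FR-AMC; AMC fluorescence increase over 60 s gives rate.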
For `O=C(Cn1c(=O)n(-c2ccc(F)cc2)c(=O)c2sc3ccccc3c21)NC1CCCC1`, the max response, negative = inhibition was -5.91% (inactive). `COc1ccc(C2CC(c3cccs3)=Nc3ccccc3S2)cc1OC` (configuration not stated) was tested, and the max response, negative = inhibition was 13.4% (inactive). With `N/C(=N\c1nc2ccccc2o1)NC(=O)C(Cc1ccccc1)N1C(=O)c2ccccc2C1=O` (configuration not stated) the Potency was 25.1 µM (active). `COc1ccccc1CC(=O)Nc1ccc([N+](=O)[O-])cc1OC` was tested, and the max response, negative = inhibition was -6.07% (inactive). In the case of `C=C(C)COc1ccc(-c2n[nH]c(C)c2-c2ccccc2)c(O)c1`, the max response, negative = inhibition is reported as -10.5% (inactive). For `O=C1c2cccc(OCC(=O)N3N=C(c4cccs4)CC3c3ccc(F)cc3)c2CCN1Cc1ccccc1` (configuration not stated), the Potency was 12.6 µM (active). With `O=C(CCCCn1c(=O)[nH]c2ccccc2c1=O)NCc1ccc2c(c1)OCO2` the max response, negative = inhibition was 8.55% (inactive). For `COc1ccccc1N1CCN(c2ncnc3onc(-c4cccc(Cl)c4)c23)CC1`, the max response, negative = inhibition was 9.06% (inactive). With `O=C1CCCC2=C1C(c1ccccc1)n1c(s/c(=C/c3cccc(F)c3)c1=O)=N2` (configuration not stated) the max response, negative = inhibition was -0.66% (inactive). With `NS(=O)(=O)c1ccc(N=Cc2ccc(Br)s2)cc1` the max response, negative = inhibition was -5.17% (inactive). In the case of `O=C(COc1ccccc1Cl)Nc1ccc2nc(SCC(=O)N3CCCC3)sc2c1`, the max response, negative = inhibition is reported as -3.05% (inactive). In the case of `CCCCC(=O)N/N=C(\C)CC(=O)Nc1cc(Cl)ccc1OC`, the max response, negative = inhibition is reported as 7.24% (inactive). For `CC(C)OC(=O)c1c(NC(=O)c2ccco2)sc2c1CCCC2`, the max response, negative = inhibition was -12.4% (inactive). With `O=C1N/C(=C/c2cccn2-c2ccccc2)C(=O)N1c1cccc(Cl)c1` the Potency was 10 µM (active). For `Cc1ccc(NS(=O)(=O)c2ccc3c(c2)CC(=O)N3)cc1Cl`, the Potency was 15.8 µM (active). With `COc1ccc(Br)cc1C(=O)NC(=S)Nc1cc(-c2nc3ccccc3[nH]2)ccc1C` the Potency was 10 µM (active). For `Nc1ccc(C(=O)OCC(=O)NC2CCCc3ccccc32)cc1[N+](=O)[O-]` (configuration not stated), the max response, negative = inhibition was -1.06% (inactive). In the case of `c1ccc(CSc2ncnc3c2sc2nc(N4CCOCC4)c4c(c23)CCCC4)cc1`, the Potency is reported as 3.16 µM (active). With `CC1Cc2ccccc2N1C(=O)c1cc2sccc2n1Cc1ccccc1` (configuration not stated) the Potency was 25.1 µM (active). `Cc1ccc(C)c(Cn2c(C)c(CNCc3ccc(F)cc3)c(C(=O)O)c2C)c1` was tested, and the max response, negative = inhibition was 16.1% (inactive). With `COc1ccc(OC)c(Nc2nc(-c3ccc(O)c(O)c3)cs2)c1` the max response, negative = inhibition was -16.7% (inactive). For `Fc1ccc(CN2CCc3nc(Nc4ccccc4)ncc3C2)cc1F`, the max response, negative = inhibition was -18.7% (inactive). In the case of `CC(C)Nc1nc(N(c2ccccc2)c2ccccc2)nc(-n2ccnc2)n1`, the max response, negative = inhibition is reported as 11.1% (inactive). For `CCOC(=O)Cn1c(N)c(C(=O)OC)sc1=S`, the max response, negative = inhibition was -4.92% (inactive). For `COc1ccc(C)cc1NC(=O)C(OC(=O)c1cccc(S(=O)(=O)N(C)c2ccccc2)c1)c1ccccc1` (configuration not stated), the Potency was 7.94 µM (active). For `CCCSc1ncc(Cl)c(C(=O)Nc2sc3c(c2C(=O)NCCOC)CCCC3)n1`, the max response, negative = inhibition was -6.84% (inactive). For `Cc1ccc(Cl)cc1N(C)C(=O)Cn1nc(Cc2cccnc2)c2ccccc2c1=O`, the max response, negative = inhibition was 14.5% (inactive). `O=C(c1ccc(CN2CCOCC2)cc1)N1CCN(c2ccccc2F)CC1` was tested, and the max response, negative = inhibition was -4.12% (inactive). In the case of `O=C(Nc1cc2c3c(c1)C1CCCC1CN3CC1CCCC21)c1ccc([N+](=O)[O-])cc1` (configuration not stated), the Potency is reported as 25.1 µM (active). `Cc1cc(C)nc(N(C#N)CC(=O)Nc2ccccc2)n1` was tested, and the max response, negative = inhibition was 5.89% (inactive). In the case of `Cc1cccc(N(C)C(=O)CS(=O)(=O)c2cccc3nsnc23)c1`, the max response, negative = inhibition is reported as -1.79% (inactive). In the case of `Cc1nn(C(C)C(=O)Nc2ccc(C(C)C)cc2)c(=O)c2c1sc1ccccc12` (configuration not stated), the max response, negative = inhibition is reported as -0.208% (inactive). `CN(Cc1ccccc1)C(=O)c1cc2c(=O)n(C)c3ccccc3c2s1` was tested, and the max response, negative = inhibition was 3.44% (inactive). `CCC(=O)N1CCc2cc(CNS(=O)(=O)c3ccc(Br)s3)ccc21` was tested, and the max response, negative = inhibition was -2.98% (inactive). For `COc1ccc(CNC(=O)CSCc2nc(-c3ccccc3F)oc2C)cc1`, the max response, negative = inhibition was -2.99% (inactive). For `O=C(CSc1oc(-c2ccco2)nc1S(=O)(=O)c1ccc(Cl)cc1)c1ccccc1`, the max response, negative = inhibition was 10.2% (inactive). `Cc1cccc(NC(=O)CSc2nc3c([nH]c4ccccc43)c(=O)n2-c2cc(C)cc(C)c2)c1` was tested, and the max response, negative = inhibition was -19.8% (inactive). In the case of `CCn1c(=O)cc(OCC(=O)Nc2cc(Cl)c(OC)cc2OC)c2ccccc21`, the max response, negative = inhibition is reported as 0.57% (inactive). For `Cc1ccc(Nc2c(-c3ccc(Cl)cc3)nc3sccn23)c(C)c1`, the Potency was 31.6 µM (active). For `C=CCNc1nnc(C)c2ccccc12`, the max response, negative = inhibition was -10.1% (inactive). With `COc1ccc(C(=O)c2c(C)oc3cc([N+](=O)[O-])c(O)c([N+](=O)[O-])c23)cc1` the max response, negative = inhibition was -3.8% (inactive). In the case of `COc1ccc([N+](=O)[O-])cc1NC(=O)CCc1ccccc1`, the max response, negative = inhibition is reported as -3.31% (inactive). `Cc1ccc(CCNC(=O)C2CCN(c3nnc(-n4cccc4CNc4ccc(C)cc4)s3)CC2)cc1` was tested, and the max response, negative = inhibition was -8.42% (inactive). For `O=C(CSc1nnc(Nc2ccccc2)s1)Nc1cccnc1Cl`, the max response, negative = inhibition was -18% (inactive). For `NS(=O)(=O)c1ccc(CCNC(=O)CCCCCn2c(=O)[nH]c3ccccc3c2=O)cc1`, the max response, negative = inhibition was -15.6% (inactive). In the case of `Cc1ccccc1CNC(=O)CCCn1nc(C)c2sc3ccccc3c2c1=O`, the Potency is reported as 25.1 µM (active). For `C=CCNC(=S)N/N=C/c1ccc(OCc2ccccc2)cc1`, the max response, negative = inhibition was -2.25% (inactive). For `COc1ccc(N2CCN(C3=NS(=O)(=O)C(c4cccc(Br)c4)=C3C)CC2)cc1`, the max response, negative = inhibition was -1.42% (inactive). With `Cc1csc2nc(COC(=O)c3ccccc3NC(=O)c3ccccc3Cl)cc(=O)n12` the max response, negative = inhibition was -1.98% (inactive). For `COc1cccc(N2CC(NC(=O)/C=C\c3ccccc3)CC2=O)c1` (configuration not stated), the max response, negative = inhibition was -5.97% (inactive). In the case of `CC1CCCN(c2csc3ccc(F)cc3c2=O)C1` (configuration not stated), the max response, negative = inhibition is reported as 1.1% (inactive). With `Cc1csc(NC(=S)Nc2cccc(Cl)c2)n1` the max response, negative = inhibition was -0.724% (inactive). In the case of `CCCN(CCC)CCCNC(=O)Cn1cc2c(n1)-c1c(oc(C(=O)N3CCCC3)c1C)CC2`, the max response, negative = inhibition is reported as 2.15% (inactive). With `CCOC(=O)c1c(NC(=O)/C=C/c2ccc(OC)cc2)sc2c1CCC(C)C2` (configuration not stated) the max response, negative = inhibition was -18.7% (inactive). `CCc1cc(C(N)=O)c(NC(=O)c2ccc(OC)cc2)s1` was tested, and the max response, negative = inhibition was -3.04% (inactive). `Cc1ccc(C)n1-c1nnc(N2CCC(C(=O)NCc3ccc(F)cc3)CC2)s1` was tested, and the max response, negative = inhibition was 5.22% (inactive). With `O=C(OCc1nc2ccccc2[nH]1)C1CCCCC1` the max response, negative = inhibition was 6.92% (inactive). For `CCOc1ccc(N(CC)S(=O)(=O)N2CCCC(C(=O)NCc3ccc(SC)cc3)C2)cc1` (configuration not stated), the max response, negative = inhibition was 16% (inactive). `CC(C)C(=O)Nc1cccc(C(=O)Nc2ccc3c(c2)OCO3)c1` was tested, and the max response, negative = inhibition was -8.97% (inactive). In the case of `Cc1cc(C)cc(NC(=O)CSc2nc(=O)n(CCN3CCOCC3)c3c2CCC3)c1`, the max response, negative = inhibition is reported as -7.74% (inactive). For `CC(C)C[C@H](NC(=O)[C@@H]1O[C@H]1C(=O)O)C(=O)NCCCCN=C(N)N`, the Potency was 0.0316 µM (active). `CCCCSc1ncnc2c1sc1nc(N3CCOCC3)c3c(c12)CCCC3` was tested, and the max response, negative = inhibition was 3.5% (inactive). `CN(Cc1ccccc1)C(=O)c1cn(C)c2ccc(S(=O)(=O)N(C)C3CCCCC3)cc2c1=O` was tested, and the max response, negative = inhibition was 5.7% (inactive). For `Clc1ccccc1CSc1nncn2c1cc1occc12`, the max response, negative = inhibition was -9.48% (inactive). `Cc1ccc(NC(=O)CSc2nnc3[nH]c(=O)cc(C)n23)cc1Cl` was tested, and the max response, negative = inhibition was -3.39% (inactive). With `O=C(NC1CC(=O)N(c2ccc(F)cc2)C1)c1ccc(S(=O)(=O)N2CCCC2)cc1` (configuration not stated) the max response, negative = inhibition was 8.64% (inactive). With `Cc1ccc(-n2c(SCC(=O)Nc3cccc(F)c3)nc3c(oc4ccccc43)c2=O)cc1C` the Potency was 12.6 µM (active). With `COc1ccc(OC(C)C(=O)NCCc2nc3ccccc3[nH]2)cc1` (configuration not stated) the max response, negative = inhibition was -6.55% (inactive). With `COC(=O)c1ccc(C2C(C(=O)Nc3ccccc3)=C(C)Nc3nc4ccccc4n32)cc1` (configuration not stated) the max response, negative = inhibition was -6.78% (inactive). `Cc1ccc(-c2nc3ccccc3[nH]2)cc1N` was tested, and the max response, negative = inhibition was 0.934% (inactive). With `CSc1ccc(C2C(C(=O)Nc3ccccc3)=C(C)Nc3nc4ccccc4n32)cc1` (configuration not stated) the max response, negative = inhibition was -7.45% (inactive). For `Cc1ccc(C)c(CNC(=O)c2cc3ccccn3n2)c1`, the max response, negative = inhibition was -9.01% (inactive). In the case of `COc1ccc(C(=O)Nc2nc(-c3ccc(S(=O)(=O)N4CCOCC4)cc3)cs2)cc1`, the max response, negative = inhibition is reported as -19.9% (inactive). In the case of `Cc1ccccc1-n1c(=O)c2ccccc2n(Cc2ccc(F)cc2)c1=O`, the max response, negative = inhibition is reported as 6.2% (inactive). For `O=C(c1ccc(Cl)cc1)c1cnc(Nc2ccccc2)s1`, the Potency was 15.8 µM (active). For `Cc1cnc(C(=O)OCC(=O)Nc2ccc(Cl)cc2Cl)cn1`, the max response, negative = inhibition was -17.8% (inactive). With `CC(=O)Nc1ccc(S(=O)(=O)N2CCN(c3ccccc3)CC2)cc1` the max response, negative = inhibition was 4.93% (inactive). `COc1ccc(F)cc1S(=O)(=O)Nc1ccc2c(c1)OCO2` was tested, and the max response, negative = inhibition was 9.18% (inactive). In the case of `O=c1nc2s/c(=C\c3ccco3)c(=O)n2nc1Cc1ccccc1`, the Potency is reported as 25.1 µM (active). In the case of `CCN(Cc1ccccc1)S(=O)(=O)c1ccc2c(c1)CCCN2C(C)=O`, the max response, negative = inhibition is reported as 12.3% (inactive). For `CN1C(=O)c2ccccc2Sc2ccc(NC(=O)Cc3ccc(Cl)cc3)cc21`, the max response, negative = inhibition was 14.1% (inactive). For `COc1ccc2oc(-c3ccc(C)c(NC(=O)c4sc5ccccc5c4Cl)c3)nc2c1`, the max response, negative = inhibition was -7.77% (inactive). `Cc1ccc(S(=O)(=O)n2cnc3ccccc32)c(C)c1` was tested, and the max response, negative = inhibition was 3.08% (inactive). For `COCCNc1ncnc2c1c(-c1ccccc1)cn2-c1ccc(C)c(Cl)c1`, the max response, negative = inhibition was 6.98% (inactive). In the case of `COc1ccc(C2=NC(c3ccncc3)=Nc3ccc(Br)cc3N2)cc1`, the max response, negative = inhibition is reported as 11.4% (inactive). In the case of `O=C1CCCN1CCCNc1ncnc2c1[nH]c1ccccc12`, the Potency is reported as 20 µM (active). With `Cc1ccc2nc(/C(C#N)=C/c3ccc(-c4ccc(C(=O)OC(C)C)cc4)o3)[nH]c2c1` the Potency was 12.6 µM (active). For `COc1ccc(-n2c(SCC(=O)Nc3ccc(Cl)c(C)c3)nc3n[nH]c(C)c3c2=N)cc1`, the max response, negative = inhibition was -5.01% (inactive). In the case of `CCC(=O)N1CCc2cc(S(=O)(=O)NC(CC(C)C)C(=O)NCCc3cccc(C)c3)ccc21` (configuration not stated), the max response, negative = inhibition is reported as -3.67% (inactive). With `CCc1nn(CC(=O)NCC(C)c2ccccc2)c(=O)c2cc3occc3n12` (configuration not stated) the max response, negative = inhibition was -11.2% (inactive). For `c1ccc(-c2nnc(SCc3nc4ccccc4[nH]3)o2)cc1`, the Potency was 12.6 µM (active). `O=C(Nc1ccc(N2C(=O)c3cccc4cccc(c34)C2=O)cc1)c1ccc(N2CCCCC2)c([N+](=O)[O-])c1` was tested, and the Potency was 7.94 µM (active).
Note: nearly all actives have a fitted effect of over 40% in size.
Potency is the fitted concentration of half-maximal effect.
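Throughout, for max response, negative = inhibition: plate controls were enzyme without inhibitor for no effect and buffer without enzyme for full effect.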
